Test results taken from ChEMBL document CHEMBL4513216, “Probing the Open Global Health Chemical Diversity Library for Multistage-Active Starting Points for Next-Generation Antimalarials” (ACS Infect Dis, 2020).
The whole screen tested about 68,000 compounds, of which about 2,700 (4%) showed an effect of 50% or more. The entries come from a sample that favours strong results as a whole.

Test system: Plasmodium berghei
Experiment: Screen against P. berghei liver stage (PbLuc), transformed with Luciferase, at 2uM
Assay type: functional, HepG2
Settings: tested at 2 uM

Q: How did the INHIBITION turn out when `c1ccc(CCCN2CCCC2Cn2cncn2)cc1` (centres undefined) was run?
A: 1.63%

Q: How did the INHIBITION turn out when `Cc1ncsc1C(=O)NC1CCN(CCC(=O)Nc2ccccc2)CC1` was run?
A: 1.02%

Q: With `COc1cccc(-n2nnc(C(=O)N3CCCCCC3)c2C)c1` as the molecule, how does the INHIBITION read?
A: 30.05%

Q: With `CCc1nnc(C2Cc3ccccc3CN2Cc2cc(C)on2)o1` (centres undefined) as the molecule, how does the INHIBITION read?
A: 33.9%

Q: With `Cc1nc(CNCC2CCCN2c2cccnn2)no1` (centres undefined) as the molecule, how does the INHIBITION read?
A: -12.31%

Q: Which INHIBITION does the source give for `CCN1CCN(C2CCN(Cc3noc(C)n3)CC2)C1=O` here?
A: 62.13%

Q: For `CN(C(=O)CCC(F)(F)F)c1cccc2ncccc12`, which INHIBITION is on record?
A: 59.67%

Q: How did the INHIBITION turn out when `Cc1cc(-c2cnc(C3CC3)nc2CN(C)C(=O)c2ccccn2)on1` was run?
A: 34.06%

Q: How did the INHIBITION turn out when `CCCc1noc(C2CC(=O)N(Cc3ccccc3)C2)n1` (centres undefined) was run?
A: 39.58%

Q: `N#Cc1cnc2cc(F)cc(F)c2c1NC1CCN(CC(N)=O)CC1` was tested. Which INHIBITION did it give?
A: -22.63%

Q: With `CC(=O)N1CCOC2(CCN(C(=O)c3cnoc3C)CC2)C1` as the molecule, how does the INHIBITION read?
A: -21.09%

Q: For `O=C(CSC1CCCC1)N1CCN(C(=O)C2CC2c2cccs2)CC1` (centres undefined), which INHIBITION is on record?
A: 10.39%

Q: How did the INHIBITION turn out when `Cn1ncnc1NCc1ccccc1Cl` was run?
A: 6.75%

Q: How did the INHIBITION turn out when `Cc1ncc(CN(C)C(=O)Nc2cccc(C(=O)N3CCOCC3)c2)s1` was run?
A: 15.68%

Q: How did the INHIBITION turn out when `COc1ccc(C)cc1CN(Cc1ncc(C)o1)C1CCN(C)C1` (centres undefined) was run?
A: -5.79%

Q: Which INHIBITION does the source give for `O=C(c1ncoc1C1CC1)N1CCCN(CCCc2ccccc2)CC1` here?
A: 26.3%

Q: `O=C(c1ccco1)N1CCC2(CCC(=O)N2Cc2ccccc2)CC1` was tested. Which INHIBITION did it give?
A: 21.06%

Q: Which INHIBITION does the source give for `Cc1cccc(N(CCC(N)=O)CC(=O)Nc2cc(Cl)ccc2Cl)c1` here?
A: -10.14%

Q: For `O=C(Nc1cc(-c2ccccc2)on1)N1CCN(CCO)CC1`, which INHIBITION is on record?
A: 45.19%

Q: Which INHIBITION does the source give for `Cc1nnc(N2CC[C@H]3C[C@H](C(=O)N(C)C)O[C@@H]3C2)s1` here?
A: 4.42%

Q: With `Cc1cc(S(=O)(=O)NCC(C)(O)CN(C)C)c(F)cc1F` (centres undefined) as the molecule, how does the INHIBITION read?
A: 8.05%

Q: `Cc1nc(-c2ccccc2C(=O)O)cc(C2CCN(C(C)C)C2)n1` (centres undefined) was tested. Which INHIBITION did it give?
A: 17.01%

Q: `Cc1cc(C)nc(NCCCC(=O)NCCn2ccc3ccccc32)n1` was tested. Which INHIBITION did it give?
A: -12.76%

Q: With `CCC(=O)N1CCc2nc(N3CCOCC3)nc(N(C)C)c2CC1` as the molecule, how does the INHIBITION read?
A: 54.62%

Q: For `CC(C)(C)c1nnc(CN2CCOC(Cn3cccn3)C2)o1` (centres undefined), which INHIBITION is on record?
A: 11.18%

Q: Which INHIBITION does the source give for `Cc1ccccc1C(=O)NCCCN1CCc2ccccc2C1` here?
A: -13.46%

Q: `Cn1cc(C2CCCN2C(=O)COCCOc2ccccc2)cn1` (centres undefined) was tested. Which INHIBITION did it give?
A: -24.75%

Q: With `c1cncc(-c2nccc(CN3CCCC3)n2)c1` as the molecule, how does the INHIBITION read?
A: 52.89%

Q: `O=C(C1CCC2(CCN(c3nncs3)CC2)C1)N1CCCC1` (centres undefined) was tested. Which INHIBITION did it give?
A: 58.08%

Q: For `CN(C[C@@H]1CCC[C@@H]2CN(Cc3cccnc3)C[C@@H]21)C1CC1`, which INHIBITION is on record?
A: 61.09%

Q: With `O=C(Nc1c(N2CCCC2)cccc1N1CCCC1)c1cnccn1` as the molecule, how does the INHIBITION read?
A: 19.33%

Q: For `CC(C)c1noc(CN2CCN(C(=O)c3cccnc3O)CC2)n1`, which INHIBITION is on record?
A: -2.82%

Q: For `O=C1CCc2cc(NC(=O)C3CCCN3c3nccs3)ccc2N1` (centres undefined), which INHIBITION is on record?
A: -73.41%

Q: `Cc1noc(-c2ccnc(Oc3ccc(CN4CCCC4)cc3C)c2)n1` was tested. Which INHIBITION did it give?
A: 27.72%

Q: How did the INHIBITION turn out when `Cc1n[nH]c(CN2CCN(c3ncnc4scc(C)c34)CC2)c1Cl` was run?
A: 74.18%

Q: `Cn1cc(Cl)cc1C(=O)N1CCCN(Cc2ccccc2)CC1` was tested. Which INHIBITION did it give?
A: -7.88%

Q: Which INHIBITION does the source give for `CCC(=O)c1ccc(OCC(=O)NC(C)c2nnc(C)[nH]2)cc1` (centres undefined) here?
A: -20.29%

Q: With `CCOCCCC(=O)Nc1cccnc1-n1ccnc1C` as the molecule, how does the INHIBITION read?
A: -12.09%

Q: With `Cc1cc(C2CCCN2C(=O)CN2CCc3ccccc32)on1` (centres undefined) as the molecule, how does the INHIBITION read?
A: 18.37%

Q: With `FC1(F)CCN(Cc2cccnc2)CC12CCN(c1ccccn1)C2` (centres undefined) as the molecule, how does the INHIBITION read?
A: 3.35%

Q: For `CC[C@@H]1N(Cc2ccc(OC)cc2)CCC[C@]12CCC(=O)N2CCOC`, which INHIBITION is on record?
A: 25.75%

Q: How did the INHIBITION turn out when `COc1ncccc1C(=O)N(C)Cc1nc(-c2ccccn2)no1` was run?
A: 16.37%

Q: Which INHIBITION does the source give for `CCc1ccc(C(=O)N2CCN(CC(O)CC)CC2)o1` (centres undefined) here?
A: 5.59%

Q: For `CNC(=O)c1cccnc1NCCOc1ccc(CC#N)cc1`, which INHIBITION is on record?
A: 54.29%

Q: How did the INHIBITION turn out when `COCC(=O)N1C[C@H]2CCCC(OCc3cccnc3)[C@H]2C1` (some centres undefined) was run?
A: -34.83%

Q: For `CCOc1ncccc1CNc1nnc(C)c(C)c1C#N`, which INHIBITION is on record?
A: -27.71%

Q: `c1ccc(OCc2nnn3c2CN(c2ncccn2)CCC3)nc1` was tested. Which INHIBITION did it give?
A: -7.52%

Q: With `O=C(CC1=CSC2=NCCN12)N1CCCC(CCc2cccc(F)c2)C1` (centres undefined) as the molecule, how does the INHIBITION read?
A: -33.45%

Q: With `Cc1ccc2c(c1)SCC(=O)N2CC(=O)N1CCCC1c1cc(C)no1` (centres undefined) as the molecule, how does the INHIBITION read?
A: 28.73%

Q: For `O=C(Nc1ccc(-c2csnn2)cc1)N1CCC(N2CCCC2)C1` (centres undefined), which INHIBITION is on record?
A: -55.13%

Q: How did the INHIBITION turn out when `O=C(O)c1nnn(Cc2cccc(C(F)(F)F)c2)c1-c1ccncc1` was run?
A: 43.75%

Q: `COc1ccc(Cl)cc1C(=O)N1C[C@H](C(C)C)[C@@H](N)C1` was tested. Which INHIBITION did it give?
A: 5.88%

Q: With `COc1ccccc1S(=O)(=O)N1CCC(Oc2cccnn2)CC1` as the molecule, how does the INHIBITION read?
A: 33.61%

Q: With `CCc1nc(CNC(C)(CO)C2CCCCC2)no1` (centres undefined) as the molecule, how does the INHIBITION read?
A: 17.89%

Q: How did the INHIBITION turn out when `COc1ccc(CN2CCO[C@H]3[C@H](Oc4ccccn4)CC[C@@H]32)cc1` was run?
A: -0.68%

Q: For `Nc1ncc(C(=O)N2CCCC(N)CC2)c(-c2ccccc2)n1` (centres undefined), which INHIBITION is on record?
A: 50.91%

Q: How did the INHIBITION turn out when `CN(C)c1nc(NCCc2cnccn2)ncc1F` was run?
A: 44.19%

Q: `CCCn1nccc1NC(=O)CN1CCCC1Cn1cc(C)cn1` (centres undefined) was tested. Which INHIBITION did it give?
A: 50.32%

Q: For `CCOCC(=O)N1C[C@@H](O)[C@H](NC(C)=O)C1`, which INHIBITION is on record?
A: -24.98%

Q: Which INHIBITION does the source give for `CCOCCCNC(=O)C1(C)CCC(=O)N1Cc1ccccc1F` (centres undefined) here?
A: 15.96%

Q: How did the INHIBITION turn out when `CCN1CCN(C(=O)C(C)n2cc(Br)cn2)CC1` (centres undefined) was run?
A: 1.77%

Q: How did the INHIBITION turn out when `O=C(NCCN1CCCCC1=O)C1CCC(=O)N(C2CCCC2)C1` (centres undefined) was run?
A: 54.29%

Q: How did the INHIBITION turn out when `O=C(CC(F)(F)F)NCC(O)c1ccc2ccccc2c1` (centres undefined) was run?
A: 23.81%

Q: How did the INHIBITION turn out when `O=C(c1ccc(F)cc1F)N1CCN(C(=O)C2CCCCC2)CC1` was run?
A: 16.54%

Q: `CCCNC(=O)C1CCN(CC2(O)CCC(C)CC2)CC1` (centres undefined) was tested. Which INHIBITION did it give?
A: 50.03%

Q: With `NC(=O)C1CN(C(=O)NCC2(c3ccc(F)cc3)CCC2)CCO1` (centres undefined) as the molecule, how does the INHIBITION read?
A: -14.79%

Q: How did the INHIBITION turn out when `O=C(c1ccc2ccccc2c1)C1CCCN(C(=O)Cn2cnnn2)C1` (centres undefined) was run?
A: 56.38%

Q: How did the INHIBITION turn out when `O=c1cc(CN(CCO)C2CC2)nc2ccc(Cl)cn12` was run?
A: -28.15%

Q: For `CC/N=c1\nc(NCC)nc2n1C(O)(Nc1cc(Cl)ccc1Cl)CS2` (centres undefined), which INHIBITION is on record?
A: 28.5%

Q: Which INHIBITION does the source give for `CCCc1nccn1-c1ccc(C(O)CN2CCOCC2)cc1` (centres undefined) here?
A: 62%

Q: How did the INHIBITION turn out when `O=C(c1c[nH]cn1)N1CCCn2c(CN3CCCCC3)nnc2C1` was run?
A: 51.26%

Q: How did the INHIBITION turn out when `Cc1cnccc1N1CCCN(C(=O)CCc2n[nH]c(C)c2C)CC1` was run?
A: -40.52%

Q: `O=C(c1ccncc1)N1C[C@H]2CC[C@@H](C1)N(C(=O)N1CCOCC1)C2` was tested. Which INHIBITION did it give?
A: -58.5%

Q: `O=S1(=O)C[C@@H]2[C@H](C1)N(Cc1cccc(O)c1)CCN2CC1CC1` was tested. Which INHIBITION did it give?
A: 59.94%
